From the supplement of paper PMC10338343
± gives the standard deviation.

tested on: MILI (PIWIL2) piRISC loaded with L1MC piRNA (26 nt); assay: pre-steady-state target cleavage rate (min^-1); guide: L1MC piRNA 5'p-UAACUAAAUACUAUGCAAGCUGUAGG; MIWI and MILI are mouse PIWI proteins and EfPiwi is from a freshwater sponge; tags in brackets are library labels; higher = faster piRNA-guided slicing of the target; settings: auxiliary factor: 500 nM mouse GTSF1
Method: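 Cleave-'n-Seq: a library of target RNAs (target site embedded in constant flanks, ACAGCATTCCGCGTTAGTGATATCCG... 5' flank; DNA-blocked outside the site) at 0.1 nM was incubated with 1 nM active mouse MILI or MIWI piRISC (synthetic 5'-monophosphorylated piRNA guide) with or without 500 nM mouse GTSF1 at 33 °C for 1 min to 16 h. Uncleaved targets were sequenced and normalised to non-target controls, and the pooled three trials were fitted to a burst-and-steady-state model to give the pre-steady-state cleavage rate (min^-1; k3 is constrained to at most 1e-4). Sequence is the target site only; target names encode pairing extent (gX:gY) and contiguous / 1-mismatch / 2-mismatch / bulge geometry. Fits with R² ≤ 0 are excluded.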

UCCUGGUACAGCUUGGUAAGUAUUUAGUAA and UCCUGGAUGACCUUGCAUAGUAUUAAGUUA are within error of each other in “pre-steady-state target cleavage rate” value: 0.18 ± 0.034 for the first, 0.141 ± 0.022 for the second.

First: UCCUCCUACAGCUUGCUUAGUAAUUAGUUA
Second: UCCUCCUACAGCUUGCAUAGUAUUAUGAAA
The “pre-steady-state target cleavage rate” value of the first is higher: 0.24 ± 0.015 for the first, 0.115 ± 0.029 for the second.

UCCUGGAACAGCUUGCAUAGUAUUUAGUGA and UCCUGGAACAGCUUGCAUUGUAAUUAGUUA are within error of each other in “pre-steady-state target cleavage rate” value: 0.229 ± 0.027 for the first, 0.184 ± 0.023 for the second.

Going from UCCUGGAACUGCUUGCAUAGUAAUUAGUUA to UCCUGGAUGUCCUUGGAUAGUUUUUAGUUA, the “pre-steady-state target cleavage rate” value falls from 0.159 ± 0.012 to 0.0144 ± 0.0045.

UCCUGGUACAGCUUGCAUAGAUAUUAGUUA and UCCUCCUACAGCUUGCUAUGUAUUUAGAAA are within error of each other in “pre-steady-state target cleavage rate” value: 0.0155 ± 0.005 for the first, 0.00902 ± 0.0042 for the second.

Compared with UCCUGGAUCACCUAGCAUAGUAUUUAGUUA, UCCUGGAACAGCUUGCCUAGUAUUUAGUUA is higher in “pre-steady-state target cleavage rate” value: 0.17 ± 0.025 for the first, 0.248 ± 0.015 for the second.

Going from UCCUGCUCAGCUUGCAUAGUAUUUAGUUA to “UCCUGGAUGUCCUUGCAUAGUAUUUAGUUA [g2:g19:cont:t1A]”, the “pre-steady-state target cleavage rate” value falls from 0.278 ± 0.014 to 0.119 ± 0.018.

Going from UCCUCCUACAGCUUGCAUUGUUUUUAGUUA to UCCUGGAUGUCGAAGGCAUAGUAUUUAGUUA, the “pre-steady-state target cleavage rate” value rises from 0.0161 ± 0.0055 to 0.0371 ± 0.0065.

UCCUGCUACUGCUUGCAUAGUAUUUAGUUA and UCCUCGUACAGCUUGCAUUGUAUUUAGUUA are within error of each other in “pre-steady-state target cleavage rate” value: 0.234 ± 0.025 for the first, 0.223 ± 0.011 for the second.

Compared with UCCUGGAUGUGCUUGCAUAGUUAUUUAGUUA, UCCUGGAUGACCUUGCAUAGUAUUUAGAAA is higher in “pre-steady-state target cleavage rate” value: 0.0061 ± 0.0048 for the first, 0.133 ± 0.038 for the second.

Going from UCCUGGAUGUCCUUCCUUAGUAUUUAGUUA to UCCUGCUUCAGCUUGCAUACUAUUUAGUUA, the “pre-steady-state target cleavage rate” value rises from 0.00908 ± 0.0046 to 0.0698 ± 0.01.

same assay, conditions: auxiliary factor: none (no GTSF1)

UCCUGGUACAGCUUGGUAAGUAUUUAGUAA and UCCUGGAUGACCUUGCAUAGUAUUAAGUUA are within error of each other in “pre-steady-state target cleavage rate” value: 0.00367 ± 0.0027 for the first, 0.00338 ± 0.0027 for the second.

UCCUCCUACAGCUUGCUUAGUAAUUAGUUA and UCCUGGAACAGCUUGCAUAGUAUUUAGUGA are within error of each other in “pre-steady-state target cleavage rate” value: 0.00424 ± 0.0021 for the first, 0.00433 ± 0.0025 for the second.

UCCUGGAACAGCUUGCAUUGUAAUUAGUUA and UCCUGGAACUGCUUGCAUAGUAAUUAGUUA are within error of each other in “pre-steady-state target cleavage rate” value: 0.00389 ± 0.0028 for the first, 0.00625 ± 0.0021 for the second.

UCCUGGAUGUCCUUGGAUAGUUUUUAGUUA and UCCUGGAUCACCUAGCAUAGUAUUUAGUUA are within error of each other in “pre-steady-state target cleavage rate” value: 0.00344 ± 0.0027 for the first, 0.00435 ± 0.0029 for the second.

UCCUGGAACAGCUUGCCUAGUAUUUAGUUA and UCCUGCUCAGCUUGCAUAGUAUUUAGUUA are within error of each other in “pre-steady-state target cleavage rate” value: 0.00673 ± 0.0024 for the first, 0.00716 ± 0.0018 for the second.

Compared with “UCCUGGAUGUCCUUGCAUAGUAUUUAGUUA [g2:g19:cont:t1A]”, UCCUCCUACAGCUUGCAUUGUUUUUAGUUA is lower in “pre-steady-state target cleavage rate” value: 0.00813 ± 0.0021 for the first, 0.0039 ± 0.002 for the second.

UCCUGGAUGUCGAAGGCAUAGUAUUUAGUUA and UCCUGCUACUGCUUGCAUAGUAUUUAGUUA are within error of each other in “pre-steady-state target cleavage rate” value: 0.00443 ± 0.0024 for the first, 0.00705 ± 0.0018 for the second.

UCCUCGUACAGCUUGCAUUGUAUUUAGUUA and UCCUGGAUGUGCUUGCAUAGUUAUUUAGUUA are within error of each other in “pre-steady-state target cleavage rate” value: 0.00719 ± 0.0021 for the first, 0.00419 ± 0.0033 for the second.

Compared with UCCUGGAUGUCGAACGUUAGUAUAUAGUUA, UCCUGCUUCAGCUUGCAUACUAUUUAGUUA is higher in “pre-steady-state target cleavage rate” value: < 0.0001 for the first, 0.00358 ± 0.002 for the second.
